Assay outcomes: PubChem, several laboratories
Many of the other results were omitted from the sample, so hits are more common in it than they were.
GALR2 antag – GALR2 (human) receptor antagonism; inhibition, % at 4 µM; AID 828; 0.39% of 140,000 active; GALR2-expressing cells, antagonist mode; O43603; in the data active = inhibition above about 27%;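 note: cells stimulated with galanin 1-16 at roughly its EC80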
Target sequence (O43603 whole entry, looked up): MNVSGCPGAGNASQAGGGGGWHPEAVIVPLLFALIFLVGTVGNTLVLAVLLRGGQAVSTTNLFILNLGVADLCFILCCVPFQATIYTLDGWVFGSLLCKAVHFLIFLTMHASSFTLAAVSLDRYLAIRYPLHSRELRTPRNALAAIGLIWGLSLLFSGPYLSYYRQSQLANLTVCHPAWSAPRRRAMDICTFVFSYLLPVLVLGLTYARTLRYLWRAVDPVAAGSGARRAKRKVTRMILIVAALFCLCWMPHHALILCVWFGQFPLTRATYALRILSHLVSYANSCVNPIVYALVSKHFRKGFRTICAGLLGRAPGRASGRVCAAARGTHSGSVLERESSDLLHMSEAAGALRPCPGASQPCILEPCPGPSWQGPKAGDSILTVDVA
S1P2 agonist – agonists of human S1P2 receptor. O95136. S1P2-expressing cell line, agonist reporter read-out. activation, % at 4.5 µM. 0.46% of 97,000 active; in the data active = activation above about 16%
Target sequence (O95136 whole entry, looked up): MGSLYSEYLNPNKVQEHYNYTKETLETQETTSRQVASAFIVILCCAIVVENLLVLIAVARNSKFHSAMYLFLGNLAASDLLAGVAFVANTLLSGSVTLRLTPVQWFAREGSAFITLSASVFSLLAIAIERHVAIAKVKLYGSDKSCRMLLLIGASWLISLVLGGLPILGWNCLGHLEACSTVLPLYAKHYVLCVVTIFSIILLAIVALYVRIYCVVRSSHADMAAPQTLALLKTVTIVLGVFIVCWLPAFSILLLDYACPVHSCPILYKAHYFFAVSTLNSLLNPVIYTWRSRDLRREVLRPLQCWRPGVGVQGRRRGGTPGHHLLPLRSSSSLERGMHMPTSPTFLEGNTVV
PostGolgi ctrl – inhibits growth of the yeast control strain | AID 738 | inhibition, % at 10 µM | 5% of 98,000 active | efflux-deficient yeast background strain, growth absorbance A615, 16 h
GALR2 agonist – agonists of human galanin receptor 2 (GALR2); O43603; GALR2-expressing cells, agonist activation read-out; activation, % (concentration not given with the values); 0.48% of 140,000 active; in the data active = activation above about 5%, passing the limit was not always enough
S1P2 blocker – blocks the human S1P2 receptor. O95136. cell-based S1P2 antagonist assay, inhibition at 5 uM. inhibition, % at 5 µM. 0.21% of 97,000 active. AID 736; in the data active = inhibition above about 45%;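 note: CRE beta-lactamase reporter cells expressing human S1P2 stimulated with S1P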
PostGolgi yeast – growth inhibition of a yeast mutant, post-Golgi transport screen; 0.9% of 98,000 active; inhibition, % at 10 µM; post-Golgi transport phenotypic cell assay; AID 739;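 note: yeast cells grown in 1536-well plates; yeast grown about 18 h at 30C before absorbance read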
Each line names hits and unclear results; the compound was inactive in the other large screens. Cut-off read from the data, not from the text of the source, unless noted: active = inhibition above about 30%; inactive = the rest.

CCCc1nc(SCC(=O)N2CCCc3ccccc32)c2c(=O)n(C)c(=O)n(C)c2n1	PostGolgi ctrl 37, PostGolgi yeast 49
CC1=C(C(=O)OCC(C)C)C(c2cc3c(cc2Br)OCO3)NC(=O)N1C (configuration not stated)	PostGolgi ctrl 38
COc1ccc(C)cc1S(=O)(=O)N1CCN(S(=O)(=O)c2cc(C)ccc2OC)C(C)C1 (configuration not stated)	none
CCOc1ccc(-c2nc(N)ncc2Oc2ccccc2Br)c(O)c1	PostGolgi ctrl 55.5
c1ccc(CSc2nnc(-c3ccco3)n2Cc2ccco2)cc1	none
COc1cccc(NC(=O)CSc2nc3c(oc4ccccc43)c(=O)[nH]2)c1	none (no result: S1P2 agonist, PostGolgi ctrl, S1P2 blocker, PostGolgi yeast)
O=S(=O)(Nc1nc2ccccc2nc1N1CCN(c2ccccn2)CC1)c1ccc(Cl)cc1	PostGolgi ctrl 57
COc1ccc(-c2cc(C(=O)Nc3c(Cl)cc(Cl)cc3Cl)c3ccccc3n2)cc1OC	GALR2 agonist 4.9 (no result: S1P2 agonist, PostGolgi ctrl, S1P2 blocker, PostGolgi yeast)
Cc1ccc(S(=O)(=O)/C(C#N)=C/c2c[nH]c3ccccc23)cc1	PostGolgi ctrl 67.8
O=C(Nc1cccc2ccccc12)c1ccc(Cn2cc(Cl)cn2)cc1	PostGolgi ctrl 38.5
NS(=O)(=O)c1ccc(CCNc2ncnc3c2c(-c2ccccc2)cn3-c2ccc(F)cc2)cc1	PostGolgi ctrl 61
CCCCOc1ccc(S(=O)(=O)Nc2cccnc2)cc1	PostGolgi yeast 32
CCOC(=O)N1CCC(NC(=O)C2CCCN(S(C)(=O)=O)C2)CC1 (configuration not stated)	PostGolgi ctrl 35.7
CCCN(CCC)C(=O)Cc1coc2ccc3ccccc3c12	PostGolgi ctrl 42
Cc1ccc(C(C)C)c(OCC(=O)Nc2ccc(Cl)cn2)c1	none
O=C(Nc1cccn(Cc2c(Cl)cccc2Cl)c1=O)c1c(Cl)cccc1Cl	PostGolgi ctrl 93
COc1ccc(/C(O)=C/c2nc3ccc(C(=O)NCCc4cccc(C)c4)cc3[nH]c2=O)cc1OC	none (no result: S1P2 agonist, PostGolgi ctrl, S1P2 blocker, PostGolgi yeast)
O=C(CCn1c(=O)oc2ccccc21)N1CCN(C(c2ccccc2)c2ccccc2)CC1	PostGolgi ctrl 36
COCCn1c(=S)[nH]c2cc(C(=O)NC(C)C)ccc2c1=O	none
CCCCCCCCNC(=O)c1cccnc1SCC(=O)Nc1ccccc1OC	none (no result: S1P2 agonist, PostGolgi ctrl, S1P2 blocker, PostGolgi yeast)
CCc1nc(SCc2cccnc2)c2c(=O)n(C)c(=O)n(C)c2n1	S1P2 agonist 17
CC(NC(=O)Cc1cccs1)C(c1cccs1)N1CCN(c2ccccc2F)CC1 (configuration not stated)	PostGolgi ctrl 36
CCOC(=O)N1CCN(c2c(NCc3ccccn3)c(=O)c2=O)CC1	PostGolgi ctrl 31
Cc1ccc2nc(SC(C(=O)c3ccccc3)c3ccccc3)nc(C)c2c1 (configuration not stated)	none (no result: S1P2 agonist, PostGolgi ctrl, S1P2 blocker, PostGolgi yeast)
O=C1C(NS(=O)(=O)c2cccs2)=C(N2CCN(c3ccccc3)CC2)C(=O)c2ccccc21	PostGolgi ctrl 57
Cc1cc2c(cc1C)C(c1cccc([N+](=O)[O-])c1)CC(=O)N2 (configuration not stated)	none (no result: S1P2 agonist, PostGolgi ctrl, S1P2 blocker, PostGolgi yeast)
COc1ccc(Cn2c(N)c(C#N)c3nc4ccccc4nc32)cc1OC	S1P2 agonist 21
COc1ccc2nc(Nc3nc4cc5c(cc4s3)OCO5)sc2c1	GALR2 agonist 6.8 (no result: S1P2 agonist, PostGolgi ctrl, S1P2 blocker, PostGolgi yeast)
COc1ccc(CN(C(=O)c2cnccn2)C(C(=O)Nc2ccc(F)cc2)c2ccccc2)cc1 (configuration not stated)	none (no result: PostGolgi ctrl, PostGolgi yeast)
CC1=Nc2ccccc2/C1=C/c1sc(=O)n(CC(=O)N2CCCC2)c1O	none
CCOC(=O)c1cnc(-n2nc(C)cc2C)nc1NC(C)c1ccccc1 (configuration not stated)	PostGolgi ctrl 44 (no result: S1P2 agonist, S1P2 blocker)
CCOC(=O)Cc1csc(NC(NC(=O)OCC)(C(=O)OCC)C(F)(F)F)n1 (configuration not stated)	none (no result: PostGolgi ctrl, PostGolgi yeast)
CCc1ccc(C(=O)/C=C/c2ccc([N+](=O)[O-])o2)cc1	PostGolgi yeast 63
CCCCCn1c(N)c(C#N)c2nc3ccccc3nc21	GALR2 agonist 7.9
CC1=C(C(=O)OCC(C)C)C(c2ccccc2Cl)NC(=O)N1C (configuration not stated)	none
Cc1c(NC(=O)CSc2nnc(C(C)Oc3ccc(Cl)cc3)n2-c2ccccc2)c(=O)n(-c2ccccc2)n1C (configuration not stated)	PostGolgi ctrl 32
COCCn1c(=NC(=O)CSCC(=O)NC2CCCCC2)sc2cc(OC)ccc21	PostGolgi ctrl 48
FC(F)(F)c1nc(-c2cccs2)ncc1-c1nnnn1-c1ccc(Cl)cc1	PostGolgi ctrl 53
Cc1ccc(C)c(N2CCN(C(=O)c3ccc(CS(=O)(=O)c4ccccc4C)o3)CC2)c1	PostGolgi ctrl 38
O=C(NCc1ccco1)C(c1cccs1)N(C(=O)Cc1cccs1)c1ccccc1 (configuration not stated)	PostGolgi yeast 38
O=C1c2ccccc2C(=O)N1CCCCN(C(=O)c1cc([N+](=O)[O-])ccc1Cl)c1ccc(Cl)cc1	none (no result: S1P2 agonist, PostGolgi ctrl, S1P2 blocker, PostGolgi yeast)
CCOC(=O)c1c(C)nc2c(c1-c1ccc(Cl)cc1)C(=O)CC(C)(C)C2	none (no result: S1P2 agonist, PostGolgi ctrl, S1P2 blocker, PostGolgi yeast)
Cc1nn(-c2ccc([N+](=O)[O-])cc2)c2c1C(c1cccc(Br)c1)N1C(=N2)C(=O)Nc2ccccc21 (configuration not stated)	none (no result: S1P2 agonist, PostGolgi ctrl, S1P2 blocker, PostGolgi yeast)
Cc1cc(NC(=O)Cn2nnc3sc4c(c3c2=O)CCCC4)no1	none
CCn1c2ccccc2c2cc(NC(=O)CSc3nnc(-c4ccc(OC)cc4)n3N)ccc21	GALR2 agonist 5.2
CCCCn1c2nc3ccccc3nc2c2c(=O)n(C(C)CC)cnc21 (configuration not stated)	PostGolgi yeast 37
CC(C)(C)NC(=O)CSc1ccc(C(C)(C)C)cc1	none (no result: PostGolgi ctrl, PostGolgi yeast)
O=C(Nc1ccc(Cl)cn1)C1CCCN1S(=O)(=O)c1ccc(Cl)cc1 (configuration not stated)	none
C=CCNC(=O)C1CC(=O)N(c2ccc(OCC(=O)Nc3ccccc3)cc2)C1 (configuration not stated)	none
CCOCC(=O)Nc1cc(C(=O)OC)cc(C(=O)OC)c1	none (no result: S1P2 agonist, PostGolgi ctrl, S1P2 blocker, PostGolgi yeast)
Cc1ccc(C(=O)/C=C/c2cn(CN3CCN(C)CC3)c3ccccc23)cc1	PostGolgi ctrl 41
O=C(NCC(c1cccnc1)N1CCN(c2ccc(F)cc2)CC1)c1cccc(Cl)c1 (configuration not stated)	PostGolgi ctrl 91, PostGolgi yeast 77
CCN(CC(=O)Nc1ccc2c(c1)OCO2)Cc1nc2ccccc2c(=O)[nH]1	PostGolgi ctrl 31.4 (no result: S1P2 agonist, S1P2 blocker)
Cc1c(N/N=C(\C#N)C(=O)c2ccc(Cl)cc2)c(=O)n(-c2ccccc2)n1C	none (no result: S1P2 agonist, PostGolgi ctrl, S1P2 blocker, PostGolgi yeast)
CC(=O)c1cn(CCC(C)C)c(=O)[nH]c1=O	none (no result: S1P2 agonist, PostGolgi ctrl, S1P2 blocker, PostGolgi yeast)
CC(C)(C)c1ccc(C(=O)CC(=O)c2cc(Cl)ccc2O)cc1	none
CCOC(=O)c1sc(NC(=O)/C=C/c2cnn(C)c2C)c(C(=O)OC(C)C)c1C	none
Cc1c(/C=N/n2cnnc2)c2ccccc2n1CCOc1ccc(Cl)cc1	none
CCN(CC(=O)Nc1ccc2c(c1)OC(F)(F)O2)Cc1nc2ccccc2c(=O)[nH]1	none
CCOC(=O)c1c(C)sc(Sc2ccc(Cl)cc2[N+](=O)[O-])c1OC	none
CCCn1c(=S)[nH]c2cc(C(=O)N3CCc4ccccc43)ccc2c1=O	PostGolgi ctrl 103
Cc1ccc(S(=O)(=O)NC(C)C(c2cccs2)N2CCN(c3ccccc3)CC2)cc1 (configuration not stated)	PostGolgi ctrl 47
C=CCNCCCCOc1ccc(Br)cc1C	none (no result: S1P2 agonist, PostGolgi ctrl, S1P2 blocker, PostGolgi yeast)
CCOc1ccc(S(=O)(=O)N(CC(=O)N/N=C/c2ccc(-c3ccc([N+](=O)[O-])cc3)o2)c2ccccc2)cc1	S1P2 blocker 61
